Source: PubChem BioAssay
ELG1 genotox – inducers of genotoxicity in HEK293T ELG1-luciferase cells; HEK293T ELG1-luciferase reporter, luminescence, 16 h; Potency, µM (titrated, usually from 46 µM), without a hit: top-dose activity change, positive = activation, actives largely listed as activators; 1.3% of 330,000 active; AID 504466; further: % of control where 0% means no effect; nearly all actives have a fitted effect of over 60% in size
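DMSO vehicle served as control against compound-treated ELG1-luciferase HEK293T cells; exposure lasted 16 hr at 37 °C and 5% CO2, followed by ONE-Glo luminescence detection after 30 min.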
ELG1 DNA repair – ELG1-dependent DNA repair inhibition. HEK293T ELG1-luciferase reporter, luminescence, 16 h; DNA damage induced by 5-fluorouridine. Potency, µM (doses to about 46.1 µM), for inactives: top-dose activity change, negative = inhibition, hits mostly inhibitors. 2.3% of 330,000 active. AID 504467; further: on the % scale 0 is the no-effect control and ±100 the full control effect; nearly all actives have a fitted effect of over 55% in size
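Overnight (16 hr) co-exposure of 2,000 cells/well to 5-fluorouridine and compound at 37 °C preceded detection. Luciferase was quantified via ONE-Glo luminescence; loss of signal denotes inhibition.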
FLuc counter – firefly luciferase modulation, counter-screen for miR-21 project | P08659 | purified FLuc, Km substrates, luminescence inhibition | Potency, µM (highest dose often 57.5 µM), inactives show at the highest dose activity change, negative = inhibition, hits mostly inhibitors | 6.9% of 360,000 active | AID 588342;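 further: plate controls were vehicle for no effect and reference inhibitor for full effect; nearly all actives have a fitted effect of over 55% in size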
Target sequence (P08659 whole entry, looked up): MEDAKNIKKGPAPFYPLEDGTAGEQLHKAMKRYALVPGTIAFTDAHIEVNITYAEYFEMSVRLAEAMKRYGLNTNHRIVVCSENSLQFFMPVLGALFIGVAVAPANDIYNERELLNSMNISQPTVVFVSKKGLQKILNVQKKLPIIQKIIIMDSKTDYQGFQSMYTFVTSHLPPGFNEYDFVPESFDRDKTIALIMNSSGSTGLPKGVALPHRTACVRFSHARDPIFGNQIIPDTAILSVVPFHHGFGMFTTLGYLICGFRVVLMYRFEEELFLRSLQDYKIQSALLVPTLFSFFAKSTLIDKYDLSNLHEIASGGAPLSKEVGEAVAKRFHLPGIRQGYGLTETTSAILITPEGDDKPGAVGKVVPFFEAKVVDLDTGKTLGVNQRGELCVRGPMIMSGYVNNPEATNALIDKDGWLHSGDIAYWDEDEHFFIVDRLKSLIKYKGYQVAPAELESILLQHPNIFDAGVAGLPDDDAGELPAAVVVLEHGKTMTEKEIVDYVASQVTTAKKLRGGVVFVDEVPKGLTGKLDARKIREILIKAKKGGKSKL
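Purified P. pyralis luciferase (10nM final) with 10uM D-luciferin and 10uM ATP (Km levels) in 50mM Tris acetate pH 7.5, 10mM Mg acetate, 0.01% Tween-20, 0.05% BSA; qHTS 6-point titration, ~60 µM downward; luminescence read.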
SMN2 splice enh – increases expression of the SMN2 splice variant; HEK293 SMN2-luciferase splicing reporter, luminescence, 30-36 h; Potency, µM (doses to about 46.1 µM), for the others: at the top dose activity change, positive = activation, most hits filed as activators; 2.8% of 210,000 active; further: % of control where 0% means no effect; nearly all actives have a fitted effect of over 55% in size
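HEK293 cells carry an SMN2 […]–luciferase reporter in which exon 7 inclusion puts luciferase in frame. Cells were plated 10-12 h before compound addition, then incubated 30-36 h at 37C. ONE-Glo luminescence was read; sodium butyrate at 4.5 mM final served as control.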
Rab9 promoter act – Rab9 promoter activation; 2.8% of 320,000 active; AID 485297; Potency, µM (top dose mostly 9.22 µM), for inactives: top-dose activation, negative = inhibition, actives largely listed as activators; Huh7 Rab9 promoter-luciferase reporter, luminescence, 24 h; further: % of control where 0% means no effect; nearly all actives have a fitted effect of over 60% in size
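Quantitative HTS format; Huh7 Rab9-luciferase reporter cells (1500/well) receive compound 2 h post-plating, incubate 24 h at 37 °C, then get luciferase reagent for 10 min before luminescence reading.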
NPC1 prom act – activators of NPC1 promoter | Huh7 NPC1 promoter luciferase reporter, 24 h | Potency, µM (titrated, usually from 9.22 µM), without a hit: top-dose activation, hits mostly activators | 2.4% of 320,000 active | AID 485313; further: % of control where 0% means no effect; nearly all actives have a fitted effect of over 60% in size
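Stably transfected Huh7 (NPC1 promoter→luciferase), 1500 cells/well in Opti-MEM + 10% FBS, 2 h settle, then compound 24 h at 37 °C. Luminescence after 10 min with Amplite reagent.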
* hit, by the source's call. Only some compounds are listed: those with a hit (about 9.2% of all), similar ones and a draw of the others. The call rests on the fitted dose curve; in most records, active means well fitted curve in the direction sought with a large enough effect; inconclusive means small, poorly fitted or top-dose-only effect, or another doubt; inactive means no such curve, though single readings can be large; an effect the other way counts as inactive or inconclusive. Potency means the concentration at half of the fitted maximal effect.

Results for O=C(NC(=S)Nc1ccccn1)c1ccc(-c2ccccc2)cc1 ?
ELG1 genotox: inconclusive; ELG1 DNA repair: inconclusive; FLuc counter: 1.5µM*; Rab9 promoter act: 0.28µM*; NPC1 prom act: 0.11µM*

What do the screens show for `Cc1ccc(S(=O)(=O)Nc2ccc3c(c2)n(C)c(=O)n3C)c(C)c1`?
ELG1 genotox: inconclusive; ELG1 DNA repair: inconclusive; FLuc counter: -8%; Rab9 promoter act: -8%; NPC1 prom act: -1%

Results for O=C(Nc1c(-c2ccccc2)nc2ccccn12)c1cccc(F)c1 ?
ELG1 genotox: 3%; ELG1 DNA repair: 3%; FLuc counter: -20%; Rab9 promoter act: -2%; NPC1 prom act: -2%

Results for O=S(=O)(Cc1ccccc1)N1CCN(c2ncccn2)CC1 ?
ELG1 genotox: 1%; ELG1 DNA repair: 17%; FLuc counter: -1%; Rab9 promoter act: 12%; NPC1 prom act: -1%

What do the screens show for `Nc1ccc(S(=O)(=O)Nc2nccc(/C=C/c3ccc([N+](=O)[O-])cc3)n2)cc1`?
ELG1 genotox: 16%; ELG1 DNA repair: inconclusive; FLuc counter: 3%; Rab9 promoter act: -2%; NPC1 prom act: -5%

Results for Cc1nc2cc(NC(=O)N3c4ccccc4CC3C)ccc2n1C (stereo not drawn) ?
ELG1 genotox: inconclusive; ELG1 DNA repair: inconclusive; FLuc counter: 1.7µM*; SMN2 splice enh: 2.8µM*; Rab9 promoter act: 0.45µM*; NPC1 prom act: 0.5µM*

Results for COc1ccc(C(=O)Nc2ncccc2C)cc1S(=O)(=O)N1CCOCC1 ?
ELG1 genotox: 1%; ELG1 DNA repair: 29%; FLuc counter: 2%; Rab9 promoter act: -1%; NPC1 prom act: -3%

Results for O=c1oc(-c2ccc(Br)o2)nc2ccccc12 ?
ELG1 genotox: inconclusive; ELG1 DNA repair: inconclusive; FLuc counter: inconclusive; SMN2 splice enh: inconclusive; Rab9 promoter act: 20%; NPC1 prom act: 19%

How did COC(=O)c1[nH]c2cccc(Cl)c2c1NC(=O)CN(C)C1CCCCC1 do in these assays?
ELG1 genotox: -6%; ELG1 DNA repair: 0%; FLuc counter: 6%; SMN2 splice enh: -21%; Rab9 promoter act: -7%; NPC1 prom act: -3%

How did O=C(CCNC(=O)OCC1c2ccccc2-c2ccccc21)NOCc1ccccc1 do in these assays?
ELG1 genotox: 7%; ELG1 DNA repair: 4%

What do the screens show for `N/C(=N\OC(=O)c1ccccc1Br)c1cccc([N+](=O)[O-])c1`?
ELG1 genotox: 5.8µM*; ELG1 DNA repair: inconclusive; FLuc counter: 2.4µM*; Rab9 promoter act: 1.3µM*; NPC1 prom act: 2.2µM*

What do the screens show for `S=C(Nc1ccccc1)c1ccccn1`?
ELG1 genotox: inconclusive; ELG1 DNA repair: inconclusive; FLuc counter: 8.5µM*; SMN2 splice enh: inconclusive; Rab9 promoter act: 2.8µM*; NPC1 prom act: 3.5µM*

How did CCOc1ccc(C2CC(=O)c3c([nH]c(C(=O)OCC4CCCCC4)c3C)C2)cc1 (stereo not drawn) do in these assays?
FLuc counter: 0%; SMN2 splice enh: -10%

Results for COc1ccc(-c2cc3ccc(OCc4nn[nH]n4)cc3oc2=O)cc1OC ?
ELG1 genotox: 2%; ELG1 DNA repair: 13%; FLuc counter: 15µM*; SMN2 splice enh: 15%; Rab9 promoter act: -7%; NPC1 prom act: -1%

Results for COc1cc(C)ccc1NC(=O)Cc1csc(NC(=O)Nc2ccccc2OC)n1 ?
ELG1 genotox: -2%; ELG1 DNA repair: inconclusive; FLuc counter: 5%; Rab9 promoter act: 1%; NPC1 prom act: 3%

What do the screens show for `CC(C)CC(=O)Nc1ccc(C(=O)Nc2cccc(O)c2)cc1`?
ELG1 genotox: inconclusive; ELG1 DNA repair: inconclusive; FLuc counter: 17µM*; Rab9 promoter act: inconclusive; NPC1 prom act: 30%

What do the screens show for `O=C(SCC(O)C(O)CS)c1cccs1` (stereo not drawn)?
ELG1 genotox: 2%; ELG1 DNA repair: 14%; FLuc counter: -7%; Rab9 promoter act: -6%; NPC1 prom act: -1%

How did CC(=O)c1cccc(NC(=O)c2cc(-c3ccc(C)cc3)on2)c1 do in these assays?
ELG1 genotox: 4.6µM*; ELG1 DNA repair: inconclusive; FLuc counter: inconclusive; SMN2 splice enh: inconclusive; Rab9 promoter act: inconclusive; NPC1 prom act: inconclusive

What do the screens show for `COc1cccc(NC(=O)COC(=O)c2c(F)cccc2Cl)c1`?
ELG1 genotox: inconclusive; ELG1 DNA repair: 27%; FLuc counter: inconclusive; Rab9 promoter act: inconclusive; NPC1 prom act: 17%

Results for COc1ccc(Cl)cc1NC(=O)N1CCC(CN2CCCCCC2)CC1 ?
FLuc counter: -2%

Results for Cc1noc(NS(=O)(=O)c2ccc(NC(=O)c3oc4ccc(Cl)cc4c3C)cc2)c1C ?
ELG1 genotox: 16%; ELG1 DNA repair: 11%; FLuc counter: 17µM*; Rab9 promoter act: 16%; NPC1 prom act: -2%

How did O=C(O)c1ccc2c(c1)OCO2 do in these assays?
SMN2 splice enh: -21%

Results for C=COCCNC(=O)Nc1ccc(Cl)c(Cl)c1 ?
ELG1 genotox: -3%; ELG1 DNA repair: inconclusive; FLuc counter: 17µM*; SMN2 splice enh: 27%; Rab9 promoter act: inconclusive; NPC1 prom act: inconclusive

Results for CCn1c(SCC(=O)Nc2nc(-c3ccc(C)cc3)cs2)nnc1-c1ccccc1O ?
ELG1 genotox: 0%; ELG1 DNA repair: 16µM*; FLuc counter: inconclusive; SMN2 splice enh: -100%; Rab9 promoter act: -18%; NPC1 prom act: -8%

How did Cc1cc(=O)[nH]c2ccc(S(=O)(=O)NC3CCCCC3)cc12 do in these assays?
ELG1 genotox: 21µM*; ELG1 DNA repair: inconclusive; FLuc counter: 1%; Rab9 promoter act: -4%; NPC1 prom act: -1%
